Tau fibril FP: blocks human tau fibril formation measured by polarization; Potency, µM (titrated, usually from 57.7 µM), for the others: at the highest dose activity, negative = inhibition, most hits filed as inhibitors; K18 P301L tau heparin fibrillization, Alexa594 FP, 6 h; 280,000 tested, 0.39% active; P10636; AID 1468; further: nearly all actives have a fitted effect of over 55% in size
Target sequence (P10636 561-689 P618L limits assumed): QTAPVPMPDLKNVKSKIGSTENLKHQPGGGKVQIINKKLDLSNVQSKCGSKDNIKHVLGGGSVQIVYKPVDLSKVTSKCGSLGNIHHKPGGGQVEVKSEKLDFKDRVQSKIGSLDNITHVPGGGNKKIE
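Read-out: fluorescence polarization of Alexa 594-labeled tau (0.24 uM), 555 nm excitation, 632 nm emission. Mixtures held 15 uM unlabeled K18 P301L, compound and 20 uM heparin, pH 7 acetate buffer, incubated 6 hr at 37 C.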
Tau ThT inhib: blocks human tau fibril formation measured by thioflavin T. P10636. recombinant tau K18 P301L, heparin-induced fibrillization, ThT fluorescence. Potency, µM (titrated, usually from 57.4 µM), inactives show at the top dose activity, negative = inhibition, actives largely listed as inhibitors. 270,000 tested, 2.1% active. AID 1460; further: nearly all actives have a fitted effect of over 55% in size
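Aggregation was driven by heparin (20 uM final) acting on recombinant tau […] bearing P301L in 100 mM sodium acetate pH 7; fibrils were detected with Thioflavin T.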
TRb SRC2 PPI: inhibitors of human thyroid hormone receptor beta-SRC2 interaction; P10828; TRbeta-SRC2 peptide binding, fluorescence polarization; receptor liganded with 1 µM T3; Potency, µM (highest dose often 106 µM), for the others: at the highest dose activity change, negative = inhibition, usual class: inhibitors; 280,000 tested, 0.065% active; AID 1469;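 further: plate controls were bound peptide for no effect and peptide without receptor for full effect; nearly all actives have a fitted effect of over 50% in size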
Target sequence (P10828 whole entry, looked up): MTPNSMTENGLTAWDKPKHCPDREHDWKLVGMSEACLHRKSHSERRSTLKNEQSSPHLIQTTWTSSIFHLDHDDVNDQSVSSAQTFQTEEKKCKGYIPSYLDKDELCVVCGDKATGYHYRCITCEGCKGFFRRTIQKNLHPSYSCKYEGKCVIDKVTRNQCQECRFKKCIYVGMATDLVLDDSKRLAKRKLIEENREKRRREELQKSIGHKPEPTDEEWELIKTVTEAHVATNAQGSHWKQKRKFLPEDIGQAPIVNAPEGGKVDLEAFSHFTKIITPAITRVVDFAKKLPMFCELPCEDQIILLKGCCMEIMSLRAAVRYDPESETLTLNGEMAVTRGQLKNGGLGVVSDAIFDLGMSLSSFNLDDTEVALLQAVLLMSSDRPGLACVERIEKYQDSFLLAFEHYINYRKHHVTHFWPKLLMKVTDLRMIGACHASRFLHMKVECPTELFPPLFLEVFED
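Human TRb ligand-binding domain (0.6 uM) is mixed with 20 nM Texas Red SRC2 peptide and 1 uM T3; after compound addition and 5 hr at ambient temperature, polarization is measured and normalized to unbound and bound controls.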
Tau fluor cs: counter-screen for tau fibril formation inhibitors. tau K18 P301L Alexa594 fluorescence, heparin fibrillization. Potency, µM (doses to about 57.7 µM), inactives show top-dose activity change, negative = decrease. 280,000 tested, 0.93% active. AID 1463; further: nearly all actives have a fitted effect of over 55% in size
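Human tau K18 P301L (15 uM unlabeled, 0.24 uM Alexa 594-labeled) in 100 mM sodium acetate pH 7 with 20 uM heparin, 6 hr at 37 C. ThT 30 uM added, 1 hr ambient; Alexa 594 FP and total fluorescence read at 555/632 nm.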
TexasRed fluor: counter-screen for TRb-SRC2 inhibitors: fluorescence interference; TRb/SRC2 Texas Red total fluorescence interference; Potency, µM (series often up to 106 µM), for inactives: at the highest dose fluorescence change, negative = quenching; 280,000 tested, 0.29% active; active means well fitted curve in either direction with a large enough effect; inconclusive means small, poorly fitted or top-dose-only effect
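Flags fluorescent or light-absorbing compounds by total fluorescence, S + 2P, at 555 nm excitation and 632 nm emission. Mixture: 20 nM Texas Red SRC2 peptide, 0.6 uM human TRb LBD, 1 uM T3, 5% DMSO; compound exposure 5 h at ambient temperature.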
* = called active by the depositor; ? = inconclusive; · = no result shown; [ ] = another dose, or the depositor's remark. Only some compounds are listed: those with a hit (about 3% of all), similar ones and a draw of the others. Unless noted, the call rests on the fitted dose curve; in most records, active means well fitted curve in the direction sought with a large enough effect; inconclusive means small, poorly fitted or top-dose-only effect, or another doubt; inactive means no such curve, though single readings can be large; an effect the other way counts as inactive or inconclusive. Unless noted, on the % scale 0 is the no-effect control and ±100 the full control effect; potency means the concentration at half of the fitted maximal effect.

SMILES | Tau fibril FP | Tau ThT inhib | TRb SRC2 PPI | Tau fluor cs | TexasRed fluor
Cn1c(-c2ccccc2)c(/C=N/NC(=O)c2ccc(O)cc2)c2ccccc21 | 2% | ? | 2% | 20µM*[quencher] | 1%
O=C(COc1ccccc1-c1nc(-c2ccccc2)no1)Nc1cccc([N+](=O)[O-])c1 | 17% | -17% | -9% | ? | -1%
O=C(O)CCCCCNc1ccc2nsnc2c1[N+](=O)[O-] | -1% | 6% | -12%[53 µM] | -1% | 35µM*[quencher]
Cc1ccccc1OCC(=O)Nc1ccc2nc(SCCOc3ccccc3)sc2c1 | -13% | ? | 4% | -24% | 11%
Cc1noc(/C=C/Nc2ccc(F)cc2F)c1[N+](=O)[O-] | 0% | 3.2µM* | 2% | -18% | -1%
Cc1cc(Cl)ccc1N=c1ssnc1Cl | 22µM* | 14µM* | -13% | -27% | 1%
CCOC(=O)c1ccc(Nc2ncccc2[N+](=O)[O-])cc1 | -3% | 2.2µM* | 2% | -29% | -1%
COc1cc2oc(-c3ccccc3)cc(=O)c2cc1O | -8% | -19% | -6% | -19% | 0%
CCOc1ccc(NC(=O)NC(C)c2c(-n3cccc3)sc3c2CCN(CC)C3)cc1 (stereo unspecified) | 12% | -13% | -7% | ? | 4%
O=C(CCn1cccn1)Nc1ccc(Br)cc1F | -1% | -1% | -2% | 2% | -10%
CSCC[C@@H]1NC(=O)[C@@H](NC(=O)[C@H](CCCNC(=N)N)NC(=O)[C@H](CC(C)C)NC(=O)[C@H](CCSC)NC(=O)[C@H](CC(=O)O)NC(=O)[C@H](Cc2ccccc2)NC(=O)[C@@H](N)CC(=O)O)CSSC[C@@H](C(=O)N[C@@H](Cc2c[nH]c3ccccc23)C(=O)N[C@@H](CCC(N)=O)C(=O)N[C@H](C(=O)O)C(C)C)NC(=O)[C@@H]2CCCN2C(=O)[C@H](CCCNC(=N)N)NC(=O)[C@H](Cc2ccc(O)cc2)NC(=O)[C@H](C(C)C)NC(=O)[C@H](CCCNC(=N)N)NC(=O)CNC(=O)[C@H](CC(C)C)NC1=O | · | · | -5% | · | -4%
Cc1cccc(-c2nc3scc(CCNS(=O)(=O)c4ccc(F)cc4C)n3n2)c1 | ? | -10% | -4% | ? | 0%
C(=N\Nc1nc2ccccc2s1)/c1cccs1 | ? | 14µM* | 2% | 14µM*[quencher] | -4%
Cn1c(N)c(C(=O)COC(=O)c2cc(-c3ccccc3)nc3ccccc23)c(=O)n(Cc2ccccc2)c1=O | 14µM* | -1% | 8% | ? | -3%
O=C(Cn1c(=O)n(Cc2nc(-c3ccccc3)no2)c(=O)c2ccccc21)Nc1cccc(Cl)c1 | 28µM* | ? | 5% | -27% | -2%
COc1ccc(C2C3C=CCC(c4cccc(-c5ccc(N(C)C)cc5)c4)C3C(=O)N2Cc2ccccc2)cc1Cl (stereo unspecified) | · | · | -8% | · | 1%
O=C(Nc1cccc(Cl)c1)OCC#CCCl | · | · | 0.79µM* | · | 7.9µM*[fluorescent]
Cc1ccc(CS(=O)(=O)c2ncc(Cl)c(C(=O)Nc3nc4ccc(F)cc4s3)n2)cc1 | -11% | 14µM* | -1% | -24% | -1%
O=S(=O)(Nc1cc(F)ccc1F)c1ccc2[nH]c3c(c2c1)CCCCC3 | ? | -8% | 3% | 13µM*[quencher] | -20%
COc1ccc(-c2cc(C(F)(F)F)n3nc(C(=O)Nc4cccc(Cl)c4Cl)cc3n2)cc1OC | -7% | -15% | -25%[53 µM] | -4% | 0.035µM*[quencher]
CCCCCCCCCCCCCCCO | · | · | 8%[201 µM] | · | -4%[201 µM]
CC(C)(C)c1ccc(C(=O)NCC(c2cccnc2)N2CCc3ccccc3C2)cc1 (stereo unspecified) | 6% | ? | 2% | ? | 11µM*[quencher]
COc1ccc2c(c1)Sc1ccccc1N2CCN(C)C | 2% | -5% | 5% | -5% | 1%
Cc1[nH]c2ccccc2c1/C=N/Nc1nncn1N | -5% | 14µM* | 3% | ? | -6%
O=S(=O)(O)c1cc(S(=O)(=O)O)c2c(N=Nc3ccccc3)c(O)ccc2c1 | · | · | 0%[201 µM] | · | -14%[201 µM]
SMILES | Tau fibril FP | Tau ThT inhib | TRb SRC2 PPI | Tau fluor cs | TexasRed fluor
COc1ccc(/C=N/Nc2nc(-c3cccc(S(=O)(=O)N4CCCC4)c3)cs2)cc1OC | 10% | ? | 5% | ? | -3%
O=C(NC(NC(=S)Nc1ccc(F)c([N+](=O)[O-])c1)C(Cl)(Cl)Cl)C(c1ccccc1)c1ccccc1 (stereo unspecified) | · | · | 6% | · | ?
CCN(CC)c1ccc(-n2cc3c(=O)n(C)c(=O)n(C)c3c2)cc1 | 6% | 5µM* | -3% | ? | -9%
Cc1ccccc1OC(=O)CSc1nnc(-c2ccc3c(c2)OCO3)o1 | 4% | 9% | 6% | 3% | -1%
COc1cc(/C=c2\s/c(=C(/C#N)C(=O)N3CCCC3)n(-c3ccccc3)c2=O)ccc1O | 2% | ? | -7% | -7% | 1%
CCc1cc([N+](=O)[O-])cc(CC)c1N | -3% | -15% | 2% | -11% | -8%
COc1ccc2nc(N3C(=O)/C(=C/c4ccc(Cl)cc4)NC3=S)sc2c1 | 0% | 1.1µM* | -4%[53 µM] | -11% | -1%[53 µM]
CCOC(=O)c1c(C)c(C)n(Cc2cccc(OC)c2OC)c1C | ? | 25µM* | 0% | -27% | -1%
COc1ccc(C=C2c3ccccc3C(=O)c3ccccc32)cc1O | · | · | -2% | · | -1%
COc1cccc(Nc2sc(C(=O)c3ccc(F)cc3)c(N)c2C(=O)NCc2ccc(Cl)cc2)c1 | ? | 20µM* | 8% | ? | 1%
CC1CCc2c(sc(Nc3nc4c(F)cccc4s3)c2C(N)=O)C1 (stereo unspecified) | 7% | ? | 6% | 16µM*[quencher] | -23%
CCNC(=O)c1ccc(-n2c(-c3ccccc3)cc3c2CCCCC3)cc1 | 11µM* | 21% | 4% | ? | -12%
Cc1ccccc1CSCc1nc2ccccc2[nH]1 | -4% | -1% | -15%[53 µM] | -8% | 1.1µM*[quencher]
CSc1ccc(CCNC(=O)C2CCN(c3ncnc4c3nc3n4CCCCC3)CC2)cc1 | -1% | -8% | 2% | -5% | -12%
C/C(=C\C[Si](C)(C)C)CCC=O | -3% | -8% | 3% | -15% | 0%
Cc1cc(C)cc(NS(=O)(=O)c2ccc3c(c2)NC(=O)C(C)S3)c1 (stereo unspecified) | -9% | -8% | 0% | -11% | 3%
O=[N+]([O-])c1ccc(/C([O-])=C(/C(=S)NCc2ccco2)[n+]2ccccc2)cc1 | ? | 25µM* | 8% | -21% | ?
CCOC(=O)OCC | · | · | 9% | · | -1%
CCCCCSc1nc2sc3c(c2c(=O)n1-c1ccccc1)CCN(C(C)=O)C3 | ? | ? | -28%[53 µM] | -10% | 0.018µM*[quencher]
CC(=O)c1ccc(NS(=O)(=O)c2cc(-c3cc(C)no3)ccc2C)cc1 | -14% | -8% | 6% | -23% | -1%

High-throughput results from PubChem.
